Several values for one entry are separate records, joined by “and”; a condition that tells them apart may be missing. Equal entries are not always repeated. Unmarked numbers belong to inactive results. Records with an inconclusive call do not appear. Where a call stands in place of a potency, no number is given. Activity calls are given as the source filed them. Unless noted, the call rests on the fitted dose curve; in most records, active means well fitted curve in the direction sought with a large enough effect in the repeat runs; inconclusive means weak or mixed curves; inactive means no such curve, though single readings can be large; an effect the other way counts as inactive or inconclusive. *1 amine or outer side, *2 acyl side, *3 side chain or, on linkers, in order; H or OH if unused. Where a SMILES comes first, the peptide text is derived from it. Bridges are numbered along the chain shown (N, C = ends). Roman numbers before positions name the chains, in order. [ ]: non-standard residue; d: D form. ξ: configuration not given here. Actinocin(9to1) = Cc1c2oc3c(C)ccc(C(=O)[*:1])c3nc-2c(C(=O)[*:2])c(N)c1=O; ξNMeV = CNC(C(=O)O)C(C)C; ξV = CC(C)C(N)C(=O)O; Sar = CNCC(=O)O
What was measured:
[1] = molecular target: Nuclear receptor ROR-gamma (Homo sapiens) (UniProt P51449); assay: qHTS assay for small molecule antagonists of the retinoid-related orphan receptor gamma (ROR-gamma) signaling pathway (AID 651802; active means well fitted curve in the direction sought with a large enough effect; an effect the other way counts as inactive or inconclusive;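 further: CHO cells with doxycycline-induced ROR-gamma expression; luciferase reporter luminescence driven by ROR response element; series mostly up to about 92 µM; nearly all actives have a fitted effect of over 60% in size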)
Sequence of Nuclear receptor ROR-gamma (Homo sapiens) (P51449 whole entry, looked up): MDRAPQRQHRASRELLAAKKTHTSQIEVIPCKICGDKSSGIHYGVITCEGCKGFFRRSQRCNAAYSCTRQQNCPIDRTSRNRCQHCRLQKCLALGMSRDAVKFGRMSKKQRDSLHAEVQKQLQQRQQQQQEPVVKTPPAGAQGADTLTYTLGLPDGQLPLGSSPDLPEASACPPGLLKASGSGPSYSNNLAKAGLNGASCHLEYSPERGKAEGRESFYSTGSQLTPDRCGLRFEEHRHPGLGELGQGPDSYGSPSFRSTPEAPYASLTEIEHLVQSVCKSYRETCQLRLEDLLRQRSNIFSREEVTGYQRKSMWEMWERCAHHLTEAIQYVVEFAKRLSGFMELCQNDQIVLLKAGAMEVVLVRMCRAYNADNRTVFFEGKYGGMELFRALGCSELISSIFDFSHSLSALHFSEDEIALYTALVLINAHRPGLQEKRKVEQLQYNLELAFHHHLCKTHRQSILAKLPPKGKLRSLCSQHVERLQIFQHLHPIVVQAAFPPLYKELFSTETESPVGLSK
How it was run: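 Luminescence (One-Glo, 30 min RT) measured 16 h after compound addition and doxycycline induction at 37C. Reporter: RORE-luciferase under TET-inducible ROR-gamma in CHO cells.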

[2] = qHTS assay for small molecule agonists of the antioxidant response element (ARE) signaling pathway measured by Nrf2-dependant transcriptional activity (AID 720636);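 further: HepG2 cells with an ARE-driven luciferase reporter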
How it was run: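 In HepG2 cells engineered with an Nrf2-responsive luciferase gene, ARE induction was quantified as luminescence after 16 hr compound treatment at 37 C.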

[3] = qHTS assay for small molecule antagonists of the retinoid-related orphan receptor gamma (ROR-gamma) signaling pathway - cell viability counter screen (AID 720652);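 further: CHO reporter cells with doxycycline-induced ROR-gamma expression; series mostly up to about 92 µM; compound exposure lasted 16 hr before ATP read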
How it was run: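 Cytotoxicity counter screen: intracellular ATP (CellTiter-Glo luminescence) measured in the doxycycline-induced CHO RORE-luciferase reporter line after 16 hr compound exposure at 37 C, 5% CO2.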

[4] = qHTS assay for small molecule agonists of the antioxidant response element (ARE) signaling pathway measured by Nrf2-dependant transcriptional activity - cell viability counter screen (AID 720653); details: ARE-bla HepG2 viability, CellTiter-Glo ATP luminescence, 16 h; hits give low values
How it was run: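 Cytotoxicity counter screen: intracellular ATP quantified by CellTiter-Glo luminescence in the same ARE-bla HepG2 plates, after 16 h compound exposure and a 2 h beta-lactamase substrate step.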

[5] = molecular target: Tyrosine-protein kinase Yes (Homo sapiens) (UniProt P07947); assay: qHTS for small molecule inhibitors of Yes1 kinase: Primary Screen (AID 686947; active means well fitted curve in the direction sought with a large enough effect; an effect the other way counts as inactive or inconclusive; further: nearly all actives have a fitted effect of over 60% in size)
Sequence of Tyrosine-protein kinase Yes (Homo sapiens) (P07947 whole entry, looked up): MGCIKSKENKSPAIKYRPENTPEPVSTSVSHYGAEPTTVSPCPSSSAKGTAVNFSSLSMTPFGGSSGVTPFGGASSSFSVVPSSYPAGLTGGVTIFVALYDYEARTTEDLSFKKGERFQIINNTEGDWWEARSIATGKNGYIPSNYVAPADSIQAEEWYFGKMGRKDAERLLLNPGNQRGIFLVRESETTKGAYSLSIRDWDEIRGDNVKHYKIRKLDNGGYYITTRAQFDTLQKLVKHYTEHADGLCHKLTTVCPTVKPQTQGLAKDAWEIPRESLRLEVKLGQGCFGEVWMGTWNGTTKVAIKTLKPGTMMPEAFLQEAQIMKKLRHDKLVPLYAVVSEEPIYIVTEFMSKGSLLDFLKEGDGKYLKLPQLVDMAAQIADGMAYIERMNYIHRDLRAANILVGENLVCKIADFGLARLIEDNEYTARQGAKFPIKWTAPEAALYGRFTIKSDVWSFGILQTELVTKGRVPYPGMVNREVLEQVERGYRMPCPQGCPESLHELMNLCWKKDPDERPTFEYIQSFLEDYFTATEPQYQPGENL
How it was run: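 ADP-Glo luminescence reports ADP formed by 4 nM Yes1 phosphorylating poly(E4Y) (0.3 mg/mL) with 0.1 mM ATP for 60 min at room temperature, following 20 min compound preincubation; normalised between DMSO wells with and without enzyme.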

[6] = qHTS for small molecule inhibitors of Yes1 kinase: Counter Assay (AID 686950; active means well fitted curve in the direction sought with a large enough effect; an effect the other way counts as inactive or inconclusive;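 further: no kinase present so only ADP-Glo detection of a fixed ADP amount is tested; luminescence from ADP-Glo reporting ADP in a fixed ATP and ADP mixture; series mostly up to about 77 µM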)
How it was run: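 ADP-Glo luminescence read after a 60 min room-temperature incubation of compound with an ATP/ADP mix (0.08 mM/0.02 mM) and no kinase, following a 20 min compound preincubation. Signal scaled between ATP+ADP (max) and 0.1 mM ATP-only (min) wells; Tris pH 7.5, Mg2+, DTT.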

With `CC1=C2[C@@H]([C@H](C)CC[C@H]2/C=C(\C)C(=O)O)[C@H](O)C1` the outcome [1] was “inactive”, the outcome [2] was “inactive” and the outcome [3] was “inactive”. It also gave a max response [4] of -8.96%.

In the case of `CCOC(C)=O`, the outcome [1] is reported as “inactive”, the outcome [2] is reported as “inactive” and the outcome [3] is reported as “inactive”. For the same compound, the max response [4] was 1.62%.

For `CCCCCCCC(=O)O`, the outcome [1] was “inactive”, the outcome [2] was “inactive” and the outcome [3] was “inactive”. The max response [4] was 3.78% and 1.59%.

`CC(C)(C)NC(=O)[C@@H]1C[C@@H]2CCCC[C@@H]2CN1C[C@@H](O)[C@H](Cc1ccccc1)NC(=O)[C@H](CC(N)=O)NC(=O)c1ccc2ccccc2n1` gave a max response [4] of -9.17%.

In the case of `CC1(C)C(C=C(Cl)Cl)C1C(=O)OCc1cccc(Oc2ccccc2)c1` (stereo not drawn), the outcome [2] is reported as “inactive” and the max response [4] is reported as -3.1% [middle of 4 runs].

In the case of `O=C(O)CN(CCN(CC(=O)O)CC(=O)O)CC(=O)O`, the outcome [2] is reported as “inactive” and the max response [4] is reported as 14.1% and -8.31%.

In the case of `CCCCCCCC/C=C\CCCCCCCC(=O)O`, the outcome [2] is reported as “inactive”, the outcome [3] is reported as “inactive” and the max response [4] is reported as -10.5% and 3.78%.

In the case of `CCC1(Cc2ccc(N)cc2)CCC(=O)NC1=O` (stereo not drawn), the Potency [5] is reported as “inactive” and the outcome [6] is reported as “inactive”.

In the case of `Cc1c2oc3c(C)ccc(C(=O)N[C@@H]4C(=O)NC(C(C)C)C(=O)N5CCC[C@H]5C(=O)N(C)CC(=O)N(C)C(C(C)C)C(=O)O[C@@H]4C)c3nc-2c(C(=O)N[C@@H]2C(=O)NC(C(C)C)C(=O)N3CCC[C@H]3C(=O)N(C)CC(=O)N(C)C(C(C)C)C(=O)O[C@@H]2C)c(N)c1=O` (stereo partly drawn) (I: T[ξV]P[Sar][ξNMeV] / II: T[ξV]P[Sar][ξNMeV]; ester I:1-I:C, II:1-II:C; linker I:N-II:N via Actinocin(9to1)), the Potency [5] is reported as “inactive” and the outcome [6] is reported as “inactive”.

With `CCCCCCCCCCCCCCCCCCOP(=O)([O-])OC1CC[N+](C)(C)CC1` the Potency [5] was “inactive” and the outcome [6] was “inactive”.

For `CC(O)CO` (stereo not drawn), the outcome [1] was “inactive”, the outcome [2] was “inactive” and the outcome [3] was “inactive”. For the same compound, the max response [4] was -5.98% and -4.66%.

For `IC(I)I`, the outcome [2] was “inactive”, the outcome [3] was “inactive” and the max response [4] was 1.96% and -3.08%.

With `Cc1ccccc1` the outcome [1] was “inactive”, the outcome [2] was “inactive” and the outcome [3] was “inactive”. For the same compound, the max response [4] was 6.91% and 8.68%.

In the case of `CCOc1cc2ncc(C#N)c(Nc3ccc(OCc4ccccn4)c(Cl)c3)c2cc1NC(=O)/C=C/CN(C)C`, the outcome [6] is reported as “inactive”.

Reference: PubChem BioAssay (NCATS)
